# Assay outcomes from PubChem.
# Hsp70 act: switches on Hsp70 transcription | HeLa Hsp70 promoter luciferase reporter, luminescence; scaled: vehicle 0, proteasome-inhibitor control 100% | activation, % at 10 µM | 0.04% of 200,000 active | AID 1203;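 active = activation above the mean across all tested compounds plus 3 SD, cutoff set per campaign, cut at about 5.5% in these data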;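 also: 100% = MG132 at 30 µM as the positive control and 0% = DMSO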
# Ins promoter up: MIN6 insulin promoter up-regulation; MIN6 insulin promoter-GFP reporter, high-content imaging; hits give high values; z-score at 5 µM; 0.3% of 190,000 active;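 active = z-score above 3 at 5 µM with at least 500 cells counted in the well; inconclusive = wells under 500 cells, flagged as cytotoxic or low count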
# Insulin prom inh: TRM-6 insulin promoter activity inhibition. TRM-6 cells (human fetal islet line), insulin promoter-eGFP reporter, imaging; reporter expression induced with tamoxifen. inhibition, % at 2 µM. 0.9% of 130,000 active. AID 1273;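 active = inhibition above the mean plus 3 SD, with well images judged a real hit on visual review, cut at about 60% in these data, passing the limit was not always enough; inconclusive = inhibition over the cutoff but images rejected on review; inactive = inhibition not above the cutoff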
# S1P4 ag: activates the human S1P4 receptor. O95977. S1P4-expressing cell line, agonist reporter assay. activation, % at 4.98 µM. 0.35% of 220,000 active; in the data active = activation above about 11%;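 also: 0% = DMSO vehicle and 100% = reference agonist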
# Target sequence (O95977 whole entry, looked up): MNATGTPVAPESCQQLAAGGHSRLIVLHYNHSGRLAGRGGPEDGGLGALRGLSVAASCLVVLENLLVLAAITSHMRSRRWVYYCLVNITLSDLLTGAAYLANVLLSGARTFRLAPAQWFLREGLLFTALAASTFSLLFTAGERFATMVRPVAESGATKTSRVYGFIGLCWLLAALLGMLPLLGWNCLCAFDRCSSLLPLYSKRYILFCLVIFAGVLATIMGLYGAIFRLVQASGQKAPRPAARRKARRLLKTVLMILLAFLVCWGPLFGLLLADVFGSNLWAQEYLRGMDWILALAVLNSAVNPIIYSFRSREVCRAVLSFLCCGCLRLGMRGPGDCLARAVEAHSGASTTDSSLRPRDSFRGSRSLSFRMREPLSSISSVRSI
# S1P3 antag: S1P3 (human) receptor antagonism. Q99500. CHO S1P3 NFAT-BLA reporter, FRET fluorescence, antagonist mode. inhibition, % at 4.98 µM. 0.27% of 170,000 active. AID 485;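 active = inhibition above the plate cutoff, the mean inhibition of test wells on that plate plus 3 SD, cut at about 28% in these data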;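 also: cells challenged with S1P at its EC80 of 0.8 µM; blue over green emission ratio from cleaved BLA substrate after 4 h stimulation; 0% = S1P-stimulated wells and 100% = unstimulated DMSO-only wells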
# S1P4 antagonist: antagonists of human S1P4 receptor; O95977; S1P4-expressing cells, antagonist mode, reporter read-out; inhibition, % at 4.98 µM; 0.26% of 220,000 active; AID 1510; in the data active = inhibition above about 29%;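 also: 0% = wells stimulated with agonist and 100% = vehicle wells without agonist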
# S1P4 antag cf: confirmation of human S1P4 receptor antagonists; shares compounds with S1P4 antagonist; S1P4-expressing cell line, antagonist mode, reporter read-out; inhibition, % at 4.98 µM; 71% of 520 active; in the data active = inhibition above about 30%
# S1P1 antag: human S1P1 antagonism as S1P4 antagonist counter-screen | shares compounds with S1P4 antagonist | cell-based S1P1 antagonist counterscreen, inhibition | inhibition, % at 4.98 µM | 37% of 520 active | AID 1564; in the data active = inhibition above about 40%;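 also: receptor stimulated with S1P near its EC80; 0% = agonist stimulated wells and 100% = vehicle only wells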
# An asterisk follows results filed as active; ? = inconclusive; / = not tested or not shown. Hits are enriched below; roughly 1.5% of the tested compounds scored in any of these assays.
SMILES,Hsp70 act,Ins promoter up,Insulin prom inh,S1P4 ag,S1P3 antag,S1P4 antagonist,S1P4 antag cf,S1P1 antag
CC(C)(C)c1ccc(C(O)CCCN2CCC(C(O)(c3ccccc3)c3ccccc3)CC2)cc1 (stereo not given),0,/,-29,-1,-10,33*,6,-6
C#CCOc1ccc(C2C3=C(COC3=O)Nc3cc4c(cc32)OCO4)cc1OC (stereo not given),0,-0.4,/,0,13,38*,39*,80*
COc1ccc(-n2cc(C(=O)O)c3ccccc3c2=O)cc1,0,-0.23,-76,2,/,-4,/,/
COC(=O)CCS(=O)(=O)c1nc(-c2ccccc2)cc(C(F)(F)F)n1,0,/,-8,1,/,60*,113*,34
COC(CNC(=O)c1ccc2c3c(onc13)-c1ccccc1C2=O)OC,/,-0.55,/,6,-3,37*,114*,22
CC1(C)O[C@@H]2C[C@H]3[C@@H]4C[C@H](F)C5=CC(=O)CC[C@]5(C)[C@H]4[C@@H](O)C[C@]3(C)[C@]2(C(=O)CO)O1,0,/,-52,-1,-18,59*,0,17
CCOC(=O)CCS(=O)(=O)c1nc(-c2ccccc2)cc(C(F)(F)F)n1,0,0.52,56,-2,-8,84*,114*,52*
CC(=O)Nc1cc(NC(C)=O)cc(C(=O)OCC(=O)N2CC(C)OC(C)C2)c1 (stereo not given),0,-0.01,18,1,-34,-14,/,/
CC1(C)CC(NC(=O)CCC2CCCC2)CC(C)(C)N1,0,-0.25,52,1,-19,-2,/,/
CC(C)(C)NC(=O)C(=O)NCc1ccccn1,0,-0.08,/,2,-3,-4,/,/
Cc1ccc(-n2c(=O)c(C#N)cc3c(=O)n4ccccc4nc32)cc1,0,0.06,/,2,-20,-10,/,/
O=C(/C(=C/c1ccc(Cl)cc1)c1nc2ccccc2[nH]1)c1cccs1,4,?,49,-1,/,44*,116*,74*
Cc1nccn1CCCN1C(=O)OC2(CCCCC2)C1(C)O (stereo not given),0,/,-61,-3,-6,32*,2,0
CC(C)c1ccc(/C=C(\c2nc3ccccc3[nH]2)S(=O)(=O)c2ccccc2)cc1,0,-2.9,36,-1,10,24,/,/
Cc1nc2ccc(NC(=O)N3CCSCC3)cc2s1,0,-0.41,-34,3,-11,13,/,/
CC(C)NC(=O)CSCc1c(F)cccc1Cl,0,-0.39,-38,-1,/,57*,-3,-6
Cc1n[nH]c(C)c1N1C(=O)c2cccc3c(Br)ccc(c23)C1=O,-1,0.96,37,1,/,70*,79*,93*
CCOc1ccccc1C1C2=C(COC2=O)Nc2cc3c(cc21)OCO3 (stereo not given),1,-1.4,/,1,9,3,/,/
CC(C)N1CCC2(CC1)Oc1ccc(Br)cc1C1CC(c3cccnc3)=NN12 (stereo not given),/,0.42,/,0,4,32*,19,32
O=C1C(Nc2ccc(O)cc2)=C/C(=N/S(=O)(=O)c2cccs2)c2ccccc21,0,-4.4,/,4,-12,86*,109*,94*
O=C(/C=C/c1ccccc1O)c1ccc(Cl)cc1,0,-0.87,/,-1,-4,46*,59*,24
CCOCCCNS(=O)(=O)c1ccc(OC)c(Cl)c1Cl,0,/,-35,2,/,-10,/,/
CCc1ccc(OCC(=O)NC(NC(=S)Nc2ccc(Cl)cc2)C(Cl)(Cl)Cl)cc1 (stereo not given),0,-0.03,7,0,5,42*,0,-4
Nc1nc2c3ccccc3nc(Cc3ccccc3)n2n1,0,0.36,56,1,12,-9,/,/
CCN(CC)c1ccc2cc(NC(=O)CCC(=O)O)c(=O)oc2c1,0,-0.38,3,2,34,32*,59*,45*
SMILES,Hsp70 act,Ins promoter up,Insulin prom inh,S1P4 ag,S1P3 antag,S1P4 antagonist,S1P4 antag cf,S1P1 antag
CC1=CC(=O)c2c(O)ccc(O)c2C1=O,0,?,/,-2,-8,-3,/,/
CCCCC(CC)c1nnc(NC(=O)c2cccs2)s1 (stereo not given),0,-0.15,/,0,-30,29*,6,-15
COc1cc(-c2nc3n(n2)C(c2ccncc2)C(C(N)=O)=C(C)N3)cc(OC)c1OC (stereo not given),0,0.46,/,0,-5,66*,-1,5
COC(=O)c1cc(=O)n(-c2ccc(F)cc2)c(=Nc2ccc(F)cc2)s1,1,-0.71,-55,4,13,29*,100*,76*
Cc1ccc(CC(NC(=O)c2ccccc2)C(=O)N2CCCC2C(=O)O)cc1 (stereo not given),0,0.41,20,3,-8,1,/,/
Cc1ccc(C)n1-c1ccc(C(=O)N2CCC(C(N)=O)CC2)cc1,0,0.34,/,0,-21,44*,-1,0
Cc1[nH]c2c(ccc3ccccc32)c1C1C(CCN)C1(C)C (stereo not given),0,-0.26,34,2,/,7,/,/
OC(CNCCc1ccccc1)COc1ccc(OCC(O)CNCCc2ccccc2)cc1 (stereo not given),/,-0.23,/,-1,9,32*,55*,39
Cc1[nH]c2ccccc2c1/C=N/NC(=O)c1cccc([N+](=O)[O-])c1,0,-0.29,-46,-4,-17,-16,/,/
Cc1c(O)ccc(NC(=O)/C=C/c2ccccc2)c1C,0,-0.09,42,-1,10,57*,61*,13
COC(CNC(=O)c1cccnc1)OC,0,0.09,/,2,-13,-9,/,/
O=C(N/N=C/c1ccccc1)c1ccc(N2CCOCC2)c([N+](=O)[O-])c1,0,0.33,-42,1,-4,-7,/,/
O=C(Nc1cccnc1)c1ccc(NC(=O)c2ccco2)cc1,0,1.7,16,0,17,-21,/,/
N#CCCN1CCCc2cc(N=Nc3ccc(C(F)(F)F)cc3)ccc21,/,-1.1,/,-2,-7,31*,85*,28
CCOC(=O)c1sc(NC(=O)c2cccs2)nc1C,0,-0.02,23,-2,/,-23,/,/
COc1ccc(-c2nc(N3CCCC3)[nH]c(=O)c2C#N)cc1,0,/,0,1,/,14,/,/
COc1cccc(/C=C/C(=C2/C(=O)N(c3ccccc3)N=C2C)c2ccccc2)c1OC,0,-0.3,/,0,4,-4,/,/
CCOC(=O)Nc1ccc2c(c1)N(C(=O)CCN1CCN(C)CC1)c1ccccc1S2,0,0.75,3,-2,/,8,/,/
CC(C)c1nc2c(c(=O)c3ccccc3n2C)c(=O)n1CCc1ccccc1,/,-0.39,/,0,-5,-3,/,/
